# PubChem BioAssay
# Inconclusive results are not listed. Activity calls are given as the source filed them.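 The calls were made as follows, unless noted: active = response below a set limit, under 55% cells CD8-positive and vesicle-bound, and CD8 cells' 90th-percentile brightness under 279; inactive = the rest.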
# Tests used:
# [1] = yeast TOR pathway RPL19A-GFP modulators, primary screen, cell-based, S. cerevisiae, multiplex flow cytometry (AID 1862; in the data active = percent of DMSO control GFP below about 86%;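 also: lower values mimic rapamycin by blocking the RPL19A rise seen in DMSO cells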); conditions: S. cerevisiae RPL19A-GFP strain, flow cytometry fluorescence, 3 h; at 10 µM; stronger effect = lower value
# [2] = modulators of MEP2-GFP levels in yeast, primary screen, S. cerevisiae, multiplex flow cytometry (AID 1867;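 active = GFP response, as percent of the DMSO control, above the screen-wide mean plus 3 SD, about 139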;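 also: median GFP channel fluorescence of barcode-gated MEP2-GFP cells measured by flow cytometry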); conditions: S. cerevisiae MEP2-GFP strain, 3 h, at 10 µM, stronger effect = higher value, 100% means same as DMSO wells
# [3] = modulators of CIT2-GFP expression in yeast, primary screen, S. cerevisiae, GFP fusion, multiplex flow cytometry (AID 1870;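 active = percent response above a set limit, the screen-wide mean plus 3 SD, cut at about 130% in these data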;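 also: barcoded CIT2-GFP strain pooled with four other GFP strains with rapamycin as positive control; median GFP fluorescence per well over plate mean of DMSO wells so 100% = DMSO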); conditions: 3 h, at 10 µM, stronger effect = higher value
# [4] = modulators of LAP4-GFP expression in yeast, primary screen, S. cerevisiae, multiplex flow cytometry (AID 1873;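 active = GFP signal, as percent of the solvent control, above the screen mean plus 3 SD, about 149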); conditions: 3 h, at 10 µM, stronger effect = higher value
# [5] = modulators of AGP1-GFP expression in yeast TOR pathway, primary screen, cell-based, multiplex flow cytometry, S. cerevisiae (AID 1887;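 active = GFP signal above the screen-wide mean plus 3 SD, that is over about 124.5% of the solvent control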;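 also: AGP1-GFP fusion strain of S. cerevisiae within a five-strain barcoded multiplex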); conditions: 3 h, at 10 µM, stronger effect = higher value
# [6] = inhibitors of CD8+ T cell-vesicle binding, pilot screen, LFA-1/ICAM-1 modulator project, MLPCN validation set, flow cytometry (AID 2523); conditions: 2C mouse CD8+ T cells, at 7 µM, stronger effect = lower value; double positive events: measured here: CD8+/vesicle+ event percentage;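 as to vesicle binding response: mean PE anti-B7-1 fluorescence of CD8+ cells relative to row control; 100% = QL9-loaded vesicles with DMSO vehicle in the same plate row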
# [7] = biological target: Integrin beta-1 (Homo sapiens) + Integrin alpha-4 (Homo sapiens) (UniProt P13612+P05556); assay: inhibition of HUTS-21 binding to VLA-4, pilot screen, VLA-4 allosteric modulator project, U937 cells, HUTS-21 mAb, flow cytometry, validation set (AID 2674;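 active = inhibition above 50%, about 3 SD of the validation set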;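 also: antibody binding induced by the VLA-4 ligand LDV present at three times its Kd; 0% = LDV ligand with antibody and no compound and 100% = antibody without LDV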); conditions: HUTS-21 LIBS mAb binding, at 6.7 µM, stronger effect = higher value, binding induced by LDV ligand
# Sequence of Integrin beta-1 (Homo sapiens) + Integrin alpha-4 (Homo sapiens) (P05556 whole entry, looked up): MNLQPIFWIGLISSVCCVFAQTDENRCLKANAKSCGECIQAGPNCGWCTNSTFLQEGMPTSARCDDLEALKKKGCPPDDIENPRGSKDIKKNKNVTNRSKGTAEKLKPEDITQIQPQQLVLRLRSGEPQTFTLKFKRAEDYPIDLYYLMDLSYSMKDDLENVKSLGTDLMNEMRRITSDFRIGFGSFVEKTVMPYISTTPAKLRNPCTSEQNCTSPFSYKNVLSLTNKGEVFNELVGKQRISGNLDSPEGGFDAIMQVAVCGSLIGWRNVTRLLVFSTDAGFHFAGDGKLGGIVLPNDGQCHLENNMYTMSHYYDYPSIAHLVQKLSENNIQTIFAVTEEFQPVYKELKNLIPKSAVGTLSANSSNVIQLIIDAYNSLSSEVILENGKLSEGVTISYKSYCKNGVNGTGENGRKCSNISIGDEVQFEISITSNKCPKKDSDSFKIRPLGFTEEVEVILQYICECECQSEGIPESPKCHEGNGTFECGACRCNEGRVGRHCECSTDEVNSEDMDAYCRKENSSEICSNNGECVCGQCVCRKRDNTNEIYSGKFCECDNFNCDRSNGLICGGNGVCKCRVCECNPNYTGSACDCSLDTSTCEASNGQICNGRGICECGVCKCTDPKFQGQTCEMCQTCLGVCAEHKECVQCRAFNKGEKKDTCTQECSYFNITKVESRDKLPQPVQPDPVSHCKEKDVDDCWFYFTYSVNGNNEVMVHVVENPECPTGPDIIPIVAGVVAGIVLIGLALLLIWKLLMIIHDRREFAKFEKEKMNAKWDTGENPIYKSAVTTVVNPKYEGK
# Sequence of Integrin beta-1 (Homo sapiens) + Integrin alpha-4 (Homo sapiens) (P13612 whole entry, looked up): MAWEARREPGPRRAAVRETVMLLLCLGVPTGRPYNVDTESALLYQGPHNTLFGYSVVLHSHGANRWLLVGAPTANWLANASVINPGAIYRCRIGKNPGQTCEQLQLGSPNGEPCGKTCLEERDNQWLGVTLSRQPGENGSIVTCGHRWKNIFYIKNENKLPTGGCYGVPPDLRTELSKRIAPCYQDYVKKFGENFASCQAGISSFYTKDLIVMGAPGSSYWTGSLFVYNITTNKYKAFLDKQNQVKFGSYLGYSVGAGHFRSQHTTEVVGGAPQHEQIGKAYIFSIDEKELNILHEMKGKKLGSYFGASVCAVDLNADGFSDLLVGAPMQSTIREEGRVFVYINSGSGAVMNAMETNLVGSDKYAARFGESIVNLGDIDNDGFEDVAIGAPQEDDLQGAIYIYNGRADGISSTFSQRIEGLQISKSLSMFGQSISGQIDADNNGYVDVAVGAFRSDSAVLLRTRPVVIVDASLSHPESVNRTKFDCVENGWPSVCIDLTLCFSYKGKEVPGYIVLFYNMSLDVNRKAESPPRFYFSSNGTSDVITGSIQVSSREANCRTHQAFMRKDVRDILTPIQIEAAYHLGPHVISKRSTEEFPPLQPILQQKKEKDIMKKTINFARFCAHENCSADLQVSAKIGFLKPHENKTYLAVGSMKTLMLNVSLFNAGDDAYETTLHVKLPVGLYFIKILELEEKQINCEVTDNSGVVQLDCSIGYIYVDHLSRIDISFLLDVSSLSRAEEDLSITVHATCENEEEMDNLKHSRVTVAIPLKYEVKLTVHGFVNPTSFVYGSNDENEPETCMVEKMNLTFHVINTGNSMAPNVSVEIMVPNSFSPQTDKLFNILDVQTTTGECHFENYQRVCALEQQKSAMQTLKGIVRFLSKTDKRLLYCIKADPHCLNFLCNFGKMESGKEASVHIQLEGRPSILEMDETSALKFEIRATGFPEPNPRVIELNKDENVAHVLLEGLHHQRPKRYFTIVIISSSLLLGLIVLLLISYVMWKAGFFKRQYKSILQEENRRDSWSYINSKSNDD
# [8] = superoxide lowering in aged yeast cells, pilot screen, validation compound set (AID 2706;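 active = superoxide response below 65% of plate, a cut near 3 SD across the whole screen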;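 also: yeast exposed to compound for one week at 30 degrees C before staining; 100% = mean of all compound wells on the same plate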); conditions: S. cerevisiae aging, superoxide DHE fluorescence; at 10 µM; stronger effect = lower value
# [9] = biological target: Beta-adrenergic receptor kinase 1 (Homo sapiens) (UniProt P25098); assay: GRK2 binders displacing RNA aptamer, biochemical, validation, human GRK2, bead flow cytometry (AID 488806;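 active = aptamer binding inhibition above 30%, about 3 SD of noise from non-fluorescent compounds; inactive = inhibition at or below 30%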); conditions: bead-bound GRK2, FAM-aptamer displacement, at 10 µM, stronger effect = higher value
# Sequence of Beta-adrenergic receptor kinase 1 (Homo sapiens) (P25098 whole entry, looked up): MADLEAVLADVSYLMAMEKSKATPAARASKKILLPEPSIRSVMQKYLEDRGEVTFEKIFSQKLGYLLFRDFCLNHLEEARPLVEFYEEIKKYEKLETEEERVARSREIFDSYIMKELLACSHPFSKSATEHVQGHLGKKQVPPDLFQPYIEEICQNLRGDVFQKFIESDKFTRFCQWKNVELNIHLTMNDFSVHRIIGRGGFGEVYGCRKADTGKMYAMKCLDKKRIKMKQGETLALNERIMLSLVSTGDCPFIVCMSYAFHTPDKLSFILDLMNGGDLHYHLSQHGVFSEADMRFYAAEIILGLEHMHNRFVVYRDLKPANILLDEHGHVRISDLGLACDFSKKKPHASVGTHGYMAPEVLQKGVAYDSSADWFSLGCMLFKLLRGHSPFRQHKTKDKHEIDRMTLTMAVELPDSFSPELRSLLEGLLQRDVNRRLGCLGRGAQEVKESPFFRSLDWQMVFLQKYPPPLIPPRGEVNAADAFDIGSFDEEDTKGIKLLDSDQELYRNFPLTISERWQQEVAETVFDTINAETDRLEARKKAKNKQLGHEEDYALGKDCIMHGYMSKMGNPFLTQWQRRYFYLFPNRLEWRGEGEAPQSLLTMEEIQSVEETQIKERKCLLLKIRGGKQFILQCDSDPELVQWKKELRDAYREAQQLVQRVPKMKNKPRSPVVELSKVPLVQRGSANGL
# [10] = biological target: Beta-2 adrenergic receptor (Homo sapiens) (UniProt P07550); assay: beta2AR agonists driving receptor internalization, pilot screen, cell-based, FAP fluorogen, flow cytometry, validation set (AID 504459;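 active = percent response above 42, roughly 3 SD of non-fluorescent test compounds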;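 also: agonist-driven loss of surface beta2AR via internalization measured by FAP dye flow cytometry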); conditions: Am2.2-beta2AR cells, FAP surface receptor flow cytometry; at 10 µM; stronger effect = higher value
# Sequence of Beta-2 adrenergic receptor (Homo sapiens) (P07550 whole entry, looked up): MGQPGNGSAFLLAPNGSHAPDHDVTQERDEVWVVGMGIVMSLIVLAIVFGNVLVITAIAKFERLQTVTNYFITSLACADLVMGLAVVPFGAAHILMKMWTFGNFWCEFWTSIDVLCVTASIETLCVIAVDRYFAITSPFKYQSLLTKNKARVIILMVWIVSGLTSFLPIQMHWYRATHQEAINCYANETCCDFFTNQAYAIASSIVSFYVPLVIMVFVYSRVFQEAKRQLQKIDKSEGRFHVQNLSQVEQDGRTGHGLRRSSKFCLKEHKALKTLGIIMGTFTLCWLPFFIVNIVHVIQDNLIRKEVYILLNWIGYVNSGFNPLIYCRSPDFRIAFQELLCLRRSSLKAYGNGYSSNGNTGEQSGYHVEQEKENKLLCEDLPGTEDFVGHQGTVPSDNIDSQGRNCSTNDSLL
# [11] = biological target: AP-2 complex subunit beta (Homo sapiens) (UniProt P63010); assay: inhibitors of arrestin peptide binding to AP2, pilot screen, biochemical, validation set, GST-AP2 beads, flow cytometry (AID 504541;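 active = inhibition above 54%, about 3 SD of non-fluorescent compounds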;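 also: AP2 carries R879A mutation and is captured from E. coli lysate; bead-bound FITC arrestin peptide fluorescence measuring arrestin peptide binding to AP2; 0% = DMSO wells and 100% = excess unlabeled arrestin peptide control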); conditions: FITC arrestin peptide, at 10 µM, stronger effect = higher value, AP2 beta2 appendage fragment, R879A mutant
# Sequence of AP-2 complex subunit beta (Homo sapiens) (P63010 whole entry, looked up, the tested form may be a part, one chain of several): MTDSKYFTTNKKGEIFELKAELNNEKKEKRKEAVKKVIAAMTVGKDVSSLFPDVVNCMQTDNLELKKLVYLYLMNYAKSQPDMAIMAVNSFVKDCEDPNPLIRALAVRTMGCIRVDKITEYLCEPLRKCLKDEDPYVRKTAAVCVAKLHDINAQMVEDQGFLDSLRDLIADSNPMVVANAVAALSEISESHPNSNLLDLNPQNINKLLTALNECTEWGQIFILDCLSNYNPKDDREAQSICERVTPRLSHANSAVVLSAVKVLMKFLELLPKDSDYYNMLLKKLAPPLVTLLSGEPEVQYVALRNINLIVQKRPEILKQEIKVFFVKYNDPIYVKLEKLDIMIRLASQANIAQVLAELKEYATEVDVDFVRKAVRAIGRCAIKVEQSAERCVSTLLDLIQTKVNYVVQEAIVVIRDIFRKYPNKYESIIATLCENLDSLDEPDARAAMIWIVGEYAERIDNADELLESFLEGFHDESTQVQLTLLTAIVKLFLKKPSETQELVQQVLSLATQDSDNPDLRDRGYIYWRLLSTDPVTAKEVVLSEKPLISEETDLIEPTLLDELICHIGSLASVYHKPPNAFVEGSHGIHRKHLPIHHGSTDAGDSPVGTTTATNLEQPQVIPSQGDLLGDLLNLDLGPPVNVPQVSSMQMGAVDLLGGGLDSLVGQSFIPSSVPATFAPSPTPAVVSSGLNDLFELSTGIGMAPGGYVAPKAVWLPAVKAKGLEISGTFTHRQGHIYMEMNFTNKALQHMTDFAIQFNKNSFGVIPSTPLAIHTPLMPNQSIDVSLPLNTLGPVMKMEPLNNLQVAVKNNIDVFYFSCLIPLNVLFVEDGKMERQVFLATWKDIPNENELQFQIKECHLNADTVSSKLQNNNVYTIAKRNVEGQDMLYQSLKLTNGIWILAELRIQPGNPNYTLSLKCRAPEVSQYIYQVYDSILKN
# [12] = yeast V-ATPase proton transport modulators, S. cerevisiae, pHLuorin, HTS validation (AID 504600; in the data active = response above about 15%;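 also: plate controls were DMSO for no effect and reference compound for full effect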); conditions: S. cerevisiae pHLuorin cytosolic pH, at 10 µM, stronger effect = higher value
# [13] = tested on: anti-desmoglein-3 scFv antibody binding to human DSG3; assay: inhibitors of anti-DSG3 scFv binding to DSG3, pilot screen, biochemical, validation compound set, bead-based, flow cytometry (AID 588368;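 active = binding below the plate cutoff, the plate median minus 3 SD, with a reading above zero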;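 also: signal is the median channel fluorescence of bead-bound GFP antibody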); conditions: Protein G beads, DSG3-Fc, scFv-GFP binding, at 10 µM, stronger effect = lower value
# [14] = inhibitors of fungal efflux pumps CDR1, CDR2, MDR1, pilot screen, validation compound set, multiplex, phenotypic (AID 588506;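 active = efflux inhibition above 0.42, the validation set average plus 4 SD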;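 also: Nile Red retained in cells so higher fluorescence means more efflux inhibition; 0 = negative control wells and 1 = enniatin B 25 µM full block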); conditions: S. cerevisiae pump-expressing triplex, Nile Red efflux flow cytometry; at 10 µM; stronger effect = higher value; the pumps come from Candida albicans
# [15] = biological target: ATP-binding cassette sub-family B member 6 (Homo sapiens) (UniProt Q9NP58); assay: ABCB6 transporter inhibitors, pilot screen, K562-ABCB6 cells, flow cytometry, validation set (AID 588550;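 active = inhibition above the screen-wide mean plus 3 SD, about 51%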;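 also: 0% = DMSO wells and 100% = benzethonium chloride 70 µM positive control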); conditions: K562-ABCB6 porphyrin accumulation, 1 h, at 10 µM, stronger effect = higher value
# Sequence of ATP-binding cassette sub-family B member 6 (Homo sapiens) (Q9NP58 whole entry, looked up): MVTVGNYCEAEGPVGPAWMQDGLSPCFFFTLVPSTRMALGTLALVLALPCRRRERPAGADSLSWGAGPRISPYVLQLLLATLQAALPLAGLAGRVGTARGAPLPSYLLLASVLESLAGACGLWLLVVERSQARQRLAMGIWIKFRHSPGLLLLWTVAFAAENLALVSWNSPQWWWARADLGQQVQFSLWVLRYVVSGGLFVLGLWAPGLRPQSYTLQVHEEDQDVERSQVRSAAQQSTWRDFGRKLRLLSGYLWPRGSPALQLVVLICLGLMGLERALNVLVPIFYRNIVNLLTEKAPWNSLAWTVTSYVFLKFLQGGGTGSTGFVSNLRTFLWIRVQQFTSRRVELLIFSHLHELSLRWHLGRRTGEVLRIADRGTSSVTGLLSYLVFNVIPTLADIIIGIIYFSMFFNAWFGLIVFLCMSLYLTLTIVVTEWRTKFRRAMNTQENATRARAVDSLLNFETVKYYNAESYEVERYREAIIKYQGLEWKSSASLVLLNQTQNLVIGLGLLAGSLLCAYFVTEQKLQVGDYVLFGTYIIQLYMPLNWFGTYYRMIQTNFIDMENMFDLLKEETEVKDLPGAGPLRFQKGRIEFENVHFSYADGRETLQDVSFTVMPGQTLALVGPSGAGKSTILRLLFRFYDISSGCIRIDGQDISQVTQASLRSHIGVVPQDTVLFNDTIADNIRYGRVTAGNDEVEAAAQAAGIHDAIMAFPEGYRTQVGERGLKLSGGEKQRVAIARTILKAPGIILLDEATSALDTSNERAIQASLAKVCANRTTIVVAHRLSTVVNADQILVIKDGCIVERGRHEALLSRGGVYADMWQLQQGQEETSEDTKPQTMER
# [16] = promoters of myeloid differentiation in arrested cells, primary screen, cell-based, GFP/MAC1 double positive, flow cytometry, validation set (AID 588685;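 active = differentiation response of at least 50%, scaled between solvent and reference control, from cells with both markers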;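 also: compound exposure lasts four days before antibody staining and flow analysis; 0% = DMSO wells and 100% = 5 µM fulvestrant positive control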); conditions: ER-HoxA9 marrow cells, stronger effect = higher value, normalized: vehicle 0, fulvestrant 100
Structure (SMILES),percent of DMSO control GFP [1],GFP response vs DMSO [2],percent response of DMSO control [3],GFP response vs DMSO [4],"GFP response, % of DMSO [5]",double positive events [6] [%],vesicle binding response [6],inhibition [7],superoxide response (% of plate) [8],aptamer binding inhibition [9],response [10],inhibition [11],response [12],binding (% of control) [13],efflux inhibition (fraction of control) [14],inhibition [15],differentiation response [16]
Cc1ccc(N2CCN(C(=S)c3ccc(-c4cccc([N+](=O)[O-])c4)o3)CC2)cc1,98.1% (inactive),103% (inactive),109% (inactive),126% (inactive),124% (inactive),61.7,217% (inactive),-4.52% (inactive),89.3% (inactive),3% (inactive),-41.3% (inactive),1.79% (inactive),-4.54% (inactive),102% (inactive),-0.13 (inactive),3% (inactive),-9.91% (inactive)
Cc1cccc(-c2ncc(CN3CCN(CC(C)C)C(CCO)C3)cn2)c1 (stereo unspecified),104% (inactive),100% (inactive),108% (inactive),76.2% (inactive),99.2% (inactive),65.5,344% (inactive),-3.57% (inactive),97.3% (inactive),2% (inactive),-5.5% (inactive),-1.77% (inactive),3.08% (inactive),101% (inactive),0.02 (inactive),15% (inactive),4.15% (inactive)
CCCCC(=O)O[C@H]1CC[C@H]2[C@@H]3CCc4cc(O)ccc4[C@H]3CC[C@]12C,100% (inactive),105% (inactive),109% (inactive),125% (inactive),116% (inactive),62.5,210% (inactive),29.5% (inactive),93.8% (inactive),-4% (inactive),52.1% (active),30.7% (inactive),-0.48% (inactive),106% (inactive),-0.17 (inactive),-1% (inactive),-6.96% (inactive)
Cc1ccc(S(=O)(=O)NC(C(=O)Oc2cc3oc(=O)cc(C)c3cc2Cl)C(C)C)cc1 (stereo unspecified),102% (inactive),102% (inactive),97.7% (inactive),103% (inactive),111% (inactive),62.7,264% (inactive),3.99% (inactive),98.7% (inactive),3% (inactive),-20.1% (inactive),-3.53% (inactive),1.33% (inactive),98.7% (inactive),0.21 (inactive),7% (inactive),-0.06% (inactive)
COc1ccc2oc(=O)c(C(=O)Nc3ccccc3-c3ccccc3)cc2c1,101% (inactive),104% (inactive),99% (inactive),97.1% (inactive),113% (inactive),64.5,167% (inactive),2.29% (inactive),94.6% (inactive),4% (inactive),13.6% (inactive),85% (active),-7.05% (inactive),97.4% (inactive),0 (inactive),6% (inactive),-8.93% (inactive)
N#Cc1cc2c([nH]c1=O)CCCC2,103% (inactive),98.3% (inactive),108% (inactive),90.7% (inactive),108% (inactive),63.2,184% (inactive),16.1% (inactive),89.5% (inactive),0% (inactive),-10.3% (inactive),-13.1% (inactive),12.5% (inactive),97.7% (inactive),-0.04 (inactive),-2% (inactive),-5.62% (inactive)
Cc1ccc(C(=O)NCCNC(=O)c2ccccc2)cc1,92.8% (inactive),96.6% (inactive),88% (inactive),98.3% (inactive),103% (inactive),69.2,179% (inactive),13.4% (inactive),102% (inactive),0% (inactive),-20.1% (inactive),-2.62% (inactive),-1.2% (inactive),103% (inactive),-0.04 (inactive),4% (inactive),-18.8% (inactive)
CC[N+]1(CC)CC2=Cc3ccccc3CC2C1 (stereo unspecified),91.5% (inactive),121% (inactive),93.9% (inactive),80.3% (inactive),88.9% (inactive),64.8,178% (inactive),13.2% (inactive),90.8% (inactive),2% (inactive),0.79% (inactive),43.9% (inactive),-6.57% (inactive),99% (inactive),0.3 (inactive),13% (inactive),0% (inactive)
CC12CCC(C(=O)NNc3ccccc3)(C(=O)C1=O)C2(C)C (stereo unspecified),104% (inactive),97.4% (inactive),102% (inactive),94.8% (inactive),100% (inactive),62,217% (inactive),-30.5% (inactive),105% (inactive),8% (inactive),-5.89% (inactive),19.1% (inactive),-0.25% (inactive),101% (inactive),-0.03 (inactive),-14% (inactive),15.2% (inactive)
COc1ccc(-c2cc(C(=O)N3CCOCC3)c3cc(C)ccc3n2)cc1,91.1% (inactive),102% (inactive),101% (inactive),110% (inactive),107% (inactive),73.1,206% (inactive),-8.78% (inactive),92% (inactive),1% (inactive),-16.3% (inactive),9.71% (inactive),-6.37% (inactive),104% (inactive),-0.09 (inactive),7% (inactive),9.79% (inactive)
CC[N+]1(C)CC2CCC(C)(C1)C2(C)C (stereo unspecified),106% (inactive),104% (inactive),101% (inactive),96.5% (inactive),97.4% (inactive),59.7,193% (inactive),11.9% (inactive),103% (inactive),5% (inactive),5% (inactive),11.5% (inactive),-4.32% (inactive),98% (inactive),-0.06 (inactive),7% (inactive),-21.6% (inactive)
CSCCC1NC2(C(=O)Nc3ccc(Cl)cc32)[C@@H]2C(=O)N(C3CCCC3)C(=O)[C@H]12 (stereo partly specified),101% (inactive),109% (inactive),103% (inactive),102% (inactive),98.9% (inactive),59.4,121% (inactive),-37.3% (inactive),94.5% (inactive),6% (inactive),-27.1% (inactive),-6.32% (inactive),1.16% (inactive),109% (inactive),-0.29 (inactive),-10% (inactive),1.28% (inactive)
O=C(NCCO)c1ccc2[nH]c3ccccc3c2c1,98.4% (inactive),104% (inactive),102% (inactive),101% (inactive),101% (inactive),58.7,246% (inactive),-0.45% (inactive),96.6% (inactive),2% (inactive),-3.67% (inactive),-8.91% (inactive),3.8% (inactive),98.7% (inactive),0.11 (inactive),-1% (inactive),5.13% (inactive)
COC1CCN(C(=O)c2ccc(OC3CCN(Cc4ccccn4)CC3)cc2)CC1,104% (inactive),109% (inactive),104% (inactive),114% (inactive),110% (inactive),65,133% (inactive),9.13% (inactive),89.2% (inactive),-2% (inactive),-2.71% (inactive),26.3% (inactive),-3.44% (inactive),103% (inactive),-0.17 (inactive),8% (inactive),-2.4% (inactive)
Cc1nc2ccccc2n1CC(O)Cn1c2ccccc2c2ccccc21 (stereo unspecified),90.9% (inactive),115% (inactive),101% (inactive),78.7% (inactive),91.9% (inactive),62.2,174% (inactive),4.52% (inactive),97.8% (inactive),2% (inactive),8.04% (inactive),-4.66% (inactive),-1.44% (inactive),104% (inactive),0.19 (inactive),9% (inactive),-1.64% (inactive)
COc1cc(NC(=S)NN2CCN(C)CC2)cc(OC)c1OC,105% (inactive),108% (inactive),116% (inactive),92% (inactive),106% (inactive),62.3,240% (inactive),7.85% (inactive),91.4% (inactive),3% (inactive),-10.5% (inactive),-10.5% (inactive),2.58% (inactive),105% (inactive),-0.04 (inactive),13% (inactive),5.13% (inactive)
Cc1cc(=O)c2c(O)c(O)ccc2o1,102% (inactive),107% (inactive),98.9% (inactive),90.7% (inactive),101% (inactive),60.3,30% (inactive),-7.72% (inactive),105% (inactive),-4% (inactive),5.76% (inactive),-12.7% (inactive),-0.09% (inactive),98.5% (inactive),-0.07 (inactive),7% (inactive),9.04% (inactive)
COc1ccc2[nH]c3c(c2c1)CCNC3C1CC=C(C)CC1 (stereo unspecified),95.9% (inactive),128% (inactive),104% (inactive),79.8% (inactive),101% (inactive),69,519% (inactive),7.43% (inactive),111% (inactive),-1% (inactive),13.6% (inactive),2.43% (inactive),-0.18% (inactive),113% (inactive),0.12 (inactive),-1% (inactive),0.82% (inactive)
